Screens deposited in PubChem by several laboratories.
Sampled rows, rich in hits. Any-hit rate of the full collection: about 1.8%.
Myeloid diff 2 – induction of myeloid progenitor differentiation, primary screen, cell-based, flow cytometry, MLPCN library. ER-HoxA9 myeloid progenitors, lysozyme-GFP differentiation. calls only at 10 µM. hit rate 1% among 360,000. AID 624256, 2012;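 active = normalized GFP-positive differentiation at or above the plate's own cutoff, the solvent-only control mean plus 3 SD; inconclusive = no clear call, values can overlap the other calls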;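 also: cells exposed to compound for four days before flow analysis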
NPR1 activator – GC-A stimulated cGMP production enhancers – HEK293 GC-A cells, cGMP TR-FRET, EC30 ANP, primary screen. AID 1671463, 2021. hit rate 0.14% among 370,000. Atrial natriuretic peptide receptor 1 (Homo sapiens), P16066. activation, % at 10 µM. 0% at EC30 ANP, 100% saturating ANP; in the data active = activation above about 40%
Target sequence (P16066 whole entry, looked up): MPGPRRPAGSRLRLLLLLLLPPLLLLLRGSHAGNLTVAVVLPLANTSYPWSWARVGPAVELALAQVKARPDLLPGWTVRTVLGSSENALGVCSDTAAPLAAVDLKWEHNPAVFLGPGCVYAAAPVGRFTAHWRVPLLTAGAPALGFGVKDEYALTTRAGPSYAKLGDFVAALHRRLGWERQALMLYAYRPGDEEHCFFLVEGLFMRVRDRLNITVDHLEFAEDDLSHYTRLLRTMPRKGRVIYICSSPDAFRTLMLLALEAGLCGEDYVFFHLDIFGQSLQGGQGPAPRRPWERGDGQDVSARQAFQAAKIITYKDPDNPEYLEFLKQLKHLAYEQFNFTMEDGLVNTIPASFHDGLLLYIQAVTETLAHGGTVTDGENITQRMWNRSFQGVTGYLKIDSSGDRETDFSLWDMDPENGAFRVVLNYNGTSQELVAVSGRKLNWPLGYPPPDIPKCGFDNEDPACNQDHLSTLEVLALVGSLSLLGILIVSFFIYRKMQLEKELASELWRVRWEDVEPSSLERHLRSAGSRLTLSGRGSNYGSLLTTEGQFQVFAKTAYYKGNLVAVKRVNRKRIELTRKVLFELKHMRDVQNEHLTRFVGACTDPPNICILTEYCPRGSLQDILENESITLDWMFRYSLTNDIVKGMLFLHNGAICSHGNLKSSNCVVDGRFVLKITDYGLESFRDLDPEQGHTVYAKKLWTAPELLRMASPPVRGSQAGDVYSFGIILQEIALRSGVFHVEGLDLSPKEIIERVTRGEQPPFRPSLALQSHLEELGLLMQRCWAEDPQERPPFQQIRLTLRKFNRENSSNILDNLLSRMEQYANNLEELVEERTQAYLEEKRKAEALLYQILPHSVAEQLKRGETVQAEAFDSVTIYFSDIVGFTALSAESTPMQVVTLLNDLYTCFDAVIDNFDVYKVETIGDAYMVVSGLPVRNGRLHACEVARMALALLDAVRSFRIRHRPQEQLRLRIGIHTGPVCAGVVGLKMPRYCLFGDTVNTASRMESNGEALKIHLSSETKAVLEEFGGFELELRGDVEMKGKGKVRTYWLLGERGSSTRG
GC-B act – human GC-B receptor activators, primary screen, HEK293 GC-B cells, cGMP TR-FRET, EC30 CNP; 0% at EC30 CNP, 100% saturating CNP; activation, % at 10 µM; hit rate 0.11% among 370,000;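 active = activation at 10 µM reaching about 35% in either raw or pattern-adjusted values, limit read from the data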
Exocytosis inh – LAMP-1 surface exposure blockers, TALL-104 cells – cell-based, flow cytometry, MLPCN library, primary screen | TALL-104 LAMP-1 surface exposure; cells stimulated with thapsigargin and PMA | inhibition, % at 10 µM | hit rate 0.66% among 360,000 | AID 651702, 2012;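 active = inhibition above about 55%, limit read from the data; inconclusive = no clear call, values can overlap the other calls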
A number is an active result; - = inactive; ? = inconclusive; . = no result given; + = active, no number.

SMILES	Myeloid diff 2	NPR1 activator	GC-B act	Exocytosis inh
CCC(C)[C@@H](NC(=O)OC(C)(C)C)c1nnc(S(=O)(=O)Cc2cccc(C)c2)o1 (some centres undefined)	-	-	-	81
COc1ccccc1/C=C/C=C(\C#N)C(=O)NC(C)c1ccccc1 (centres undefined)	-	-	-	77
COc1cc2c(cc1OC)CN(c1nc(CN3CCCCC3)nc3sc4c(c13)CCCC4)CC2	-	-	-	-
S=c1nc(-c2ccccn2)c(-c2ccccn2)n[nH]1	-	.	.	-
COc1ccncc1-c1csc(C(O)c2ccccc2)n1 (centres undefined)	-	-	-	-
O=S(=O)(Cc1ccccc1)C(CCCc1ccccc1)S(=O)(=O)Cc1ccccc1	+	-	-	-
Cc1nc(N2N=C(c3ccc(Cl)cc3)CC2c2ccco2)sc1C(=O)N(C)C (centres undefined)	+	-	-	-
Cc1cc(C)cc(NC(=O)OC2CC3CC2[C@H]2CCCCN2[C@H]3C)c1 (some centres undefined)	.	-	-	.
COc1cccc(N=Cc2nc(-c3ccccc3)oc2OC(C)=O)c1	-	-	-	63.8
COC(=O)c1ccccc1COn1c(=O)c(C)[n+]([O-])c2ccccc21	-	-	-	-
CCCN(C)C1CN(Cc2cn(CCCC(=O)OC)nn2)S(=O)(=O)C1 (centres undefined)	-	-	-	-
O=S1(=O)c2c(cccc2N2CC[C@@H](O)C2)O[C@@H]2CCN1C2	.	-	-	.
COc1ccc(CC(=O)Nc2sc3c(c2C#N)CC(C)(C)NC3(C)C)cc1OC	-	-	37	-
CCOC(=O)C1=C(N)Oc2cc(O)ccc2C1c1cccc(Cl)c1 (centres undefined)	-	-	-	-
O=C(Nc1c(-c2ccccc2)[nH][nH]c1=O)c1cccs1	-	-	-	-
COC(=O)C1=C(C)N(Cc2ccc(C(F)(F)F)cc2)C(=NCc2ccc(C(F)(F)F)cc2)NC1c1cccc(C(F)(F)F)c1 (centres undefined)	.	-	-	.
Fc1ccc(-c2cn(-c3ccccc3)c3[n+]2CCS3)cc1	+	-	-	-
COc1ccc(CN2C(=O)CSCCC2(C)c2nnnn2-c2c(C)cccc2C)cc1 (centres undefined)	.	-	-	.
COC(=O)[C@@H]1N=C(c2ccc(OC)cc2)O[C@]12C(=O)N(Cc1cn(-c3ccccc3)nn1)c1cccc(Cl)c12	.	-	-	.
COc1ccc(OC)c(C(C)NC(C)=O)c1 (centres undefined)	+	-	-	-
Nc1nc(SCc2ccccc2)c2ncn(C3CCCCC3)c2n1	-	-	-	-
CC(C)Cn1c(N)c(C(=O)COC(=O)c2ccccc2C(=O)c2ccccc2)c(=O)n(C)c1=O	-	-	-	-
Cc1ccc(Nc2c(-c3ccccc3)nc3cnccn23)cc1	-	49	-	-
CCOc1ccccc1NC(=O)NNC(=O)CCn1nc(C)c([N+](=O)[O-])c1C	.	-	-	.
O=C(O)c1ccc(C2NCC(c3ccccc3Cl)c3c2[nH]c2ccccc32)cc1 (centres undefined)	-	54	-	-
SMILES	Myeloid diff 2	NPR1 activator	GC-B act	Exocytosis inh
CSc1ccccc1NC(=O)COc1nsnc1N1CCOCC1	+	-	-	-
OC(CN1C2=NCCN2c2ccccc21)c1ccc(Br)cc1 (centres undefined)	+	-	-	-
CC(C)(C)c1ccc(C2=NC(=O)C(CC(=O)O)S2)cc1 (centres undefined)	+	-	-	-
Cc1ccn2c(Nc3ccc4c(c3)OCO4)c(-c3ccccn3)nc2c1	-	-	-	-
CCOC(=O)Cn1c(-c2nonc2NC(=O)c2ccccc2F)nc2ccccc21	+	-	-	-
Cc1c(N=C2C=CC(=O)c3ccccc32)c(=O)n(-c2ccccc2)n1C	-	73	-	95
COc1ccc(CCN(C)CC(O)c2ccccc2)cc1OC (centres undefined)	-	-	-	-
c1ccc(Cc2cc[n+](Cc3ccccn3)cc2)cc1	+	-	-	-
O=C(Cc1ccc(-n2c(=O)[nH]c3ccsc3c2=O)cc1)N1CCN(c2ccc(Cl)cc2)CC1	+	-	-	-
CCCCNC(=O)C[C@H]1C[C@@]2(C(=O)OC)C(=C[C@H](C(C)C)O[C@@H]2C2CC2)N(CCc2ccc(OC)c(OC)c2)C1=O	.	-	-	.
CC(C)C[C@H](NC(=O)OC(C)(C)C)C(=O)NCC1CCC(C(=O)N[C@@H](Cc2ccccc2)C(=O)O)CC1 (some centres undefined)	-	-	-	-
COc1ccc2c(c1)[C@@]1(OCCC=C[C@H]1C)C(=O)N2Cc1ccc(F)cc1	.	-	-	.
Cn1c(CNc2ccccc2O)nc2ccccc21	+	-	-	-
O=C(/C=C/c1ccco1)N1CCc2ccccc21	-	-	-	-
COCCCNC(=O)c1ccc(CS(=O)(=O)c2ccccc2OC)o1	-	-	-	-
COc1cccc(Oc2cn[nH]c2-c2ccc(O)cc2O)c1	-	54.8	-	-
C=CCN=c1scc(-c2ccccc2)n1/N=C/c1ccccn1	+	-	-	-
C[C@H](O)[C@@H]1C(=O)N2CCc3ccc(-c4cccc(F)c4)cc3[C@@H]2C[C@@H]1N(C)C(=O)Nc1ccccc1	-	-	-	-
CC1(C)CC(C(CCN(Cc2ccccc2)C(=O)c2ccco2)c2ccc(F)cc2)CCO1 (centres undefined)	-	-	-	-
Cc1cc(C)n2nc(-c3ccsc3-n3c(C)ccc3C)cc2n1	+	-	-	-
NS(=O)(=O)c1cccc(NC(=O)c2cccc(Oc3ccccc3)c2)c1	+	-	-	-
Cc1ccc(OCc2cc(C(=O)N(C)C3CCCc4ccccc43)no2)cc1C (centres undefined)	-	-	-	-
NC(=O)c1ccc(NC(=O)c2cccc(Oc3ccccc3)c2)cc1	-	-	-	-
CCN1C[C@@H]2[C@@H]3C(=O)N(Cc4ccccc4)C(=O)[C@@H]3[C@](Cc3ccccc3)(C1=O)N2C(=O)c1ccc(C(F)(F)F)cc1	+	-	-	-
Cc1[nH]c2ccccc2c1/C=N/Nc1ccc([N+](=O)[O-])cc1S(=O)(=O)Nc1ccc(Cl)cc1	+	-	-	-
SMILES	Myeloid diff 2	NPR1 activator	GC-B act	Exocytosis inh
CC(=O)C(=Nc1ccccc1Cl)NNc1ccc(Cl)cc1	-	-	-	89
Cc1c(N=C2N=C(NC(=O)NC(C)(C)C)c3ccccc32)c(=O)n(-c2ccccc2)n1C	-	84	-	-
CCCN(C(=O)CSc1n[nH]c(-c2ccc(OC)cc2)n1)c1c(N)n(Cc2ccccc2)c(=O)[nH]c1=O	+	-	-	-
c1ccc2c(c1)CCN2CCN1CCc2ccccc21	-	-	-	-
CCOc1ccc(CN(C)C(=O)[C@H](Cc2ccccc2)NC(=O)OCc2ccccc2)cc1OC	+	-	-	56
Cc1cc(-c2cccs2)c(C#N)c(=S)[nH]1	-	40	-	-
CC(C)(C)OC(=O)N[C@@H](Cc1ccccc1)c1nnc(S(=O)(=O)Cc2ccccc2)o1	.	-	-	.
